In the library only some 8.3% were active in any assay of this set; here they are far more common.
Gal4-VP16 FLuc – counter-screen for ROR gamma inhibitors: Gal4-VP16 reporter | Drosophila S2 Gal4-VP16 UAS-luciferase, luminescence, 20 h | AID 2546 | Potency, µM (series often up to 53.6 µM), for inactives: at the top dose activity, negative = inhibition, hits mostly inhibitors | 310,000 compounds, 3.5% hits;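 note: Gal4-VP16 expression switched on by copper sulfate through the metallothionein promoter; potency is the fitted concentration of half-maximal effect; % is set by controls: 0 for no effect and ±100 for the full control effect; nearly all actives have a fitted effect of over 50% in size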
RORg inh – inhibitors of mouse ROR gamma transcriptional activity | P51450 | Drosophila S2 Gal4-RORgamma UAS-luciferase reporter, 20 h | Potency, µM (top dose mostly 53.6 µM), inactives show top-dose activity change, negative = inhibition, actives largely listed as inhibitors | 310,000 compounds, 5.4% hits | AID 2551; note: potency is the fitted concentration of half-maximal effect; % is set by controls: 0 for no effect and ±100 for the full control effect; nearly all actives have a fitted effect of over 60% in size
Target sequence (P51450 whole entry, looked up, the tested form may be a part): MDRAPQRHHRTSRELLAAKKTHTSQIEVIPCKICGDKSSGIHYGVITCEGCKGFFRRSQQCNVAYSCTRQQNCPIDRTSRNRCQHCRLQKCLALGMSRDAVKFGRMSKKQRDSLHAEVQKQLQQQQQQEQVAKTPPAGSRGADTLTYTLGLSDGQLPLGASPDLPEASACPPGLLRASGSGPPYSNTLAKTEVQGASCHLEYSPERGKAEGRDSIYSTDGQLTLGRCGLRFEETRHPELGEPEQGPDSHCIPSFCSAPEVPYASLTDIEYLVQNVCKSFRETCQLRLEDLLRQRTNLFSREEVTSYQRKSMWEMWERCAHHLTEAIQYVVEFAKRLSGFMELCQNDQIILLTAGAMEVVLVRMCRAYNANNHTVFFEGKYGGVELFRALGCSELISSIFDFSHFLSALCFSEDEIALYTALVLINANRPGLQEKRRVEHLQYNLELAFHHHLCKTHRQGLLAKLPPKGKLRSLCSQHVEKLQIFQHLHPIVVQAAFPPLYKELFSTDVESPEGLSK
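Stably transfected Drosophila Schneider cells are the test system, with ROR gamma fused to Gal4 and luciferase under UAS control; luminescence is read after 20 hr of 700 uM copper sulfate induction at ambient temperature.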
SW480 rerep – inducers of DNA re-replication in SW480 colon cancer cells | SW480 DNA re-replication, Hoechst DNA content imaging, 48 h | Potency, µM (highest dose often 46.1 µM), inactives show top-dose re-replication activation, hits mostly activators | 340,000 compounds, 1.8% hits; note: potency is the fitted concentration of half-maximal effect; % of control where 0% means no effect; nearly all actives have a fitted effect of over 55% in size
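250 cells/well; 23 nL cpd via pin tool; 48 hr, 37 C, 5% CO2; Hoechst 40 min; imager read of total nuclear intensity, ex 405/em 500-530 nm.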
MCF10A rerep – induces DNA re-replication in MCF 10a normal breast cells | 350,000 compounds, 2.9% hits | Potency, µM (highest dose often 46.1 µM), for the others: at the top dose activity, positive = re-replication, most hits filed as activators | MCF 10A DNA re-replication, Hoechst nuclear intensity, 48 h; note: potency is the fitted concentration of half-maximal effect; % of control where 0% means no effect; nearly all actives have a fitted effect of over 50% in size
Chronic BCR inh – chronic active BCR signaling inhibition. Potency, µM (series often up to 46.1 µM), inactives show top-dose activity change, negative = inhibition, actives largely listed as inhibitors. ABC-DLBCL IkBa-CBG/CBR reporter, luminescence ratio, 4 h. 340,000 compounds, 0.05% hits; active = well fitted inhibition curve with a large enough effect in the signal ratio, with a control signal flat, not every such curve was filed as active; inconclusive = small, poorly fitted or top-dose-only effect, or effect the other way, or a change in a side signal; the % refers to the signal ratio;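 note: potency is the fitted concentration of half-maximal effect; plate controls were basal doxycycline-induced cells for no effect and cells given 10 µM MG132 for full effect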
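Compounds up to 46 uM were incubated four hours with TMD8 cells whose green CBG68 luciferase is fused to IkappaBalpha; red CBR luminescence normalised the signal, and concentration-effect curves were fitted to fusion, red and ratio data.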
Giardia kill – kills Giardia lamblia. 340,000 compounds, 0.15% hits. activity change, % at 7.66 µM, hits read low. Giardia lamblia trophozoite viability; in the data active = activity change below about -80%; inconclusive = between about -30% and that limit;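 note: parasites exposed to compound for two days anaerobically before the ATP read; % is set by controls: 0 for no effect and ±100 for the full control effect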
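Trophozoite viability was measured as ATP-dependent luminescence, read 15-30 min after reagent addition. Before that, parasites at 100 cells/well were exposed to compounds for 48 h, anaerobically, at 37 deg C.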
Starred values were filed as active, the others as inactive; ? = inconclusive; · = no result shown; [ ] = another dose, or the depositor's remark. Unless noted, calls come from the whole dose curve; as a rule, active = well fitted curve in the direction sought with a large enough effect; inconclusive = small, poorly fitted or top-dose-only effect, or another doubt; inactive = no such curve, though single readings can be large; an effect the other way counts as inactive or inconclusive.

SMILES | Gal4-VP16 FLuc | RORg inh | SW480 rerep | MCF10A rerep | Chronic BCR inh | Giardia kill
Cc1nc(NC(=O)/C=C/c2ccccc2)sc1C(=O)NCCO | 16.2% | 4.8% | -3.0% | 0.4% | ? | -8.9
CCCn1c(SCC(=O)NC(C)C23CC4CC(CC(C4)C2)C3)n[nH]c1=O (centres undefined) | 7.1% | 1.2% | -0.5% | 0.0% | 0.2% | -1.4
CCCCn1c(/C=C/c2ccco2)nc2ccccc21 | ? | 12.6µM* | · | 4.4% | 0.0% | 1.5
O=S(=O)(/C(=C/c1ccc(C(F)(F)F)cc1)c1nc2ccccc2[nH]1)c1ccccc1 | 5.62µM* | 14.1µM* | ? | ? | ? | -18.4
COc1ccccc1/C=C1\SC(=S)N(Nc2nc(C)cc(C)n2)C1=O | -15.3% | 11.2µM* | -1.6% | 1.7% | ? | -5.3
COc1ccc(-c2nnc3ccc(SCC(=O)N4CCCCC4)nn23)cc1OC | 3.9% | -17.5% | -2.1% | 24.8% | ? | 9.1
CCC(=O)c1ccc(OCC(=O)c2ccc3c(c2)NC(=O)CO3)cc1 | -0.5% | 18.9% | -7.6% | 4.2% | 1.7% | -10.8
COC(=O)c1sccc1NC(=S)N1CCN(c2cccc(C)c2C)CC1 | 24.1% | -18.0% | ? | 4.11µM* | 5.6% | 6.5
CC(C)c1ccc(NC(=O)[C@H](Cc2c[nH]c3ccccc23)NC(=O)[C@@H]2Cc3ccccc3CN2)cc1 | 1.9% | 7.6% | ? | 20.6µM* | ? | -0.2
CC(=O)Nc1ccc(C(=O)OCC(=O)NCc2ccc(Cl)cc2)cc1 | 2.7% | 26.7% | · | · | -8.8% | ·
CC(C)CN(C(=O)c1cccs1)C1CCS(=O)(=O)C1 (centres undefined) | · | · | -119.4% | 12.5% | -2.3% | -26.3
O=C(NCC(c1cccnc1)N1CCN(c2ccc(F)cc2)CC1)OCc1ccccc1 (centres undefined) | ? | 12.6µM* | 3.9% | 3.8% | 8.6% | -0.9
CC1=NN(C(=O)c2ccc(Cn3ccc([N+](=O)[O-])n3)cc2)C(O)(C(F)(F)F)C1 (centres undefined) | 12.6µM* | 10µM* | ? | ? | 0.6% | -10.3
CC(=O)c1ccc(N(CC(=O)Nc2cc(C)on2)S(=O)(=O)c2ccc(C)cc2)cc1 | · | · | 9.3% | 6.0% | 2.8% | -11.9
Cc1cc(NC(=O)CSc2nnc3c(C)cc4c(C)ccc(C)c4n23)no1 | -1.9% | 20.9% | 20.6µM* | 20.6µM* | -19.3% | -4.0
FC(F)C(F)(F)c1cc(-c2ccc(Cl)cc2)n[nH]1 | 1.7% | 19.8% | -29.9% | ? | -23.2% | -13.4
S=c1[nH]nc(C2CCCCC2)n1/N=C/c1ccccc1Cl | ? | 11.2µM* | -1.2% | ? | ? | 13.7
O=C(COc1ccccc1)NNc1nc2c(F)cccc2s1 | -2.4% | 5.01µM* | -2.0% | 0.4%[9.22 µM] | 8.3% | 20.3
CC(=O)[C@@H]1[C@@H](C(=O)c2ccc(C)cc2)[C@]2(C(=O)Nc3ccccc32)[C@H]2C=Cc3cc(F)ccc3N12 | ? | ? | ? | 16.4µM* | ? | 3.0
CCCCC(Sc1nc(C)c(Cc2ccccc2)c(=O)[nH]1)C(=O)O (centres undefined) | 7.0% | -11.9% | 8.9% | -1.5% | 12.9% | 33.3
Cc1ccccc1OCCCn1c(=O)sc2ccccc21 | 10µM* | 2.82µM* | 14.5% | ? | ? | -14.2
CC(C)(C)c1ccc(-c2n[nH]c(=S)n2/N=C/c2ccncc2)cc1 | 14.1µM* | ? | 0.0% | ? | -2.2% | -14.8
Cc1ccc(C)c(NC(=S)NC(NC(=O)/C=C/c2ccccc2)C(Cl)(Cl)Cl)c1 (centres undefined) | 11.2µM* | 5.01µM* | ? | 2.91µM* | 4.7% | -0.9
O=C1C(Cl)=C(N2CCCCCC2)C(=O)N1c1ccc(Cl)cc1 | -10.3% | ? | -7.2% | -3.6% | ? | -12.8
NC(=O)c1ncn([C@@H]2O[C@H](CNCc3ccc(OCC(=O)Nc4nccs4)cc3)[C@@H](O)[C@H]2O)n1 | · | · | -95.1% | ? | · | 29.7
SMILES | Gal4-VP16 FLuc | RORg inh | SW480 rerep | MCF10A rerep | Chronic BCR inh | Giardia kill
N#CCCn1cc(C(=O)O)c(-c2ccc3ccccc3c2)n1 | -9.4% | 5.4% | -1.3% | -9.7% | 4.6% | -26.0
Cc1cc(=O)oc2cc(OCC3CC(c4ccc(Br)cc4)=NO3)ccc12 (centres undefined) | ? | 34.6% | ? | 9.2µM* | -0.2% | 14.1
C=CCn1c(C)cc(C(=O)COC(=O)[C@@H](NC(=O)c2ccccc2Cl)C(C)C)c1C | 12.6µM* | 14.1µM* | -4.6% | -0.6% | 4.8% | ?
COC[C@@H](O)[C@@H](OC)[C@H](OC)[C@H](Cc1c(OC)cc(OC)cc1OC)OC | -2.4% | -8.7% | · | · | · | ·
CC(C)Sc1nsc2nc(=O)c(/C=C3\C=Nc4ccccc43)c(N)n12 | -6.0% | 31.9% | ? | 18.4µM* | ? | 17.2
c1ccc(C2=NNC(=NC3CC3)SC2)cc1 | 12.6µM* | 14.1µM* | -1.5% | -9.4% | ? | -9.2
Cc1ccccc1OCC(=O)Nc1nc2ccccc2[nH]1 | ? | 7.08µM* | 2.4% | -5.5% | ? | 0.8
Cc1ccc(NC(=S)NNC(=O)CCn2cc(C)cn2)cc1 | 1.41µM* | 0.282µM* | 9.2µM* | 2.0% | -10.2% | 1.6
Cc1ccc(NC(=O)CSc2nnnn2-c2ccc3c(c2)OCO3)cc1C | -3.1% | 1.4% | ? | 16.4µM* | ? | 3.5
CC(=O)NC12CC3CC(C1)CC(C(=O)N(C)CC(=O)Nc1ccc(F)c(F)c1F)(C3)C2 | · | · | -4.3% | -3.8% | -0.7% | 5.8
COc1cccc(SCc2noc(C(=O)NCCCN3CCOCC3)c2C(=O)NCCCN2CCOCC2)c1 | · | · | -4.1% | 6.2% | · | -2.4
CCN1CCN(CCCNC(=O)CNC(=O)c2nn(-c3ccc(OC)cc3OC)c(=O)c3ccccc23)CC1 | -6.3% | -13.2% | -4.7% | 2.1% | ? | 5.4
S=c1[nH]nc(-c2ccccc2)n1/N=C/c1cccc(Br)c1 | 7.08µM* | 7.08µM* | 0.8% | 25.0% | ? | -10.0
O=C(Cc1ccc2c(c1)OCCO2)c1c(O)cc(O)cc1O | 26.3% | 40.9% | -6.2% | 8.5% | 1.9% | 10.8
Cc1ccccc1NC(=O)COc1ccccc1C | · | · | 1.6% | -1.2% | -21.9% | -25.2
CC(C)C(=O)Nc1cccc(COc2ccccc2CN(Cc2ccccc2)C(=O)OC(C)(C)C)c1 | · | · | ? | 11.6µM* | · | -21.1
S=C(NCc1ccc(Cl)cc1Cl)Nc1ccccc1 | 6.31µM* | 7.08µM* | -1.4% | ? | 6.8% | 15.1
O=C(C[n+]1ccccc1)N1c2ccccc2Sc2ccccc21 | -3.9% | -2.7% | 1.0% | -2.7% | -22.5% | 11.8
NS(=O)(=O)c1ccc(CCN2C(=O)/C(=C\c3ccc(Cl)cc3)SC2=S)cc1 | -24.0% | -17.3% | ? | 10.3µM* | 1.8% | 0.1

Screens from PubChem BioAssay.
